The values that follow come from the supplement of paper PMC7411054.

Each structure is given as a SMILES string. Counter-ions that a name gives are not always drawn. Some results are limits rather than exact numbers.

Common to all, as to conditions: treatment time: 24 h
Test [1] relates to A549-ACTB-RAB5A. Put plainly: lowest phenotypically active concentration; higher = less potent. Put shortly:
(§1)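 Cells from fifteen gene-edited reporter lines (A549, HepG2 and WPMY1) were treated for 24 h at 0.3, 1, 3 or 9 µM and imaged live, four wells per condition. Features were normalised per well to solvent control wells. A condition deviated if ≥3 of 4 wells passed the 95th percentile of control Euclidean distances and was reproducible if its median replicate Pearson correlation beat the 95th percentile of non-replicates; phenotypic activity needed both.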

Test [2] relates to A549-CANX-COX4. Described as above. Put shortly:
as §1

The test system of test [3] is A549-GM130-SQSTM1. Described as above. Put shortly:
as §1

The test system of test [4] is A549-TP53BP1-CLTA. The test is described as above. Put shortly:
as §1

Test [5] deals with A549-TUBA1B-RELA. The test is described as above. Put shortly: as §1
Test [6] concerns HepG2-GM130-SQSTM1. The description is as above. A digest of the protocol:
as §1

The test system of test [7] is A549-ACTB-RAB5A. Kind of test: phenotypically active (imaging signature differs from DMSO and reproducible) at any of 0.3-9 uM (binary (1 = active, 0 = inactive)); higher = active. A digest of the protocol: as §1
Test [8] has as its system A549-CANX-COX4. The test is described as above. A digest of the protocol:
as §1

In test [9] the test system is A549-GM130-SQSTM1. The test is described as above. Put shortly: as §1
The test system of test [10] is A549-TP53BP1-CLTA. The test is described as above. A digest of the protocol:
as §1

Test [11] deals with A549-TUBA1B-RELA. The description is as above. A digest of the protocol:
as §1

Test [12] deals with HepG2-ACTB-RAB5A. The test is described as above. Put shortly:
as §1

Test [13] has as its system HepG2-CANX-COX4. Described as above. Put shortly:
as §1

Test [14] relates to HepG2-GM130-SQSTM1. The description is as above. A digest of the protocol:
as §1

Test [15] relates to HepG2-TP53BP1-CLTA. Described as above. A digest of the protocol:
as §1

The test system of test [16] is HepG2-TUBA1B-RELA. Described as above. Put shortly: as §1
For test [17], the system named is WPMY1-CANX-COX4. The test is described as above. A digest of the protocol: as §1
Test [18] has as its system WPMY1-GM130-SQSTM1. The test is described as above. A digest of the protocol: as §1
Test [19] relates to WPMY1-TP53BP1-CLTA. Described as above. Put shortly: as §1
Test [20] has as its system WPMY1-TUBA1B-RELA. Described as above. A digest of the protocol:
as §1

For the compound `COCc1c(C(C)C)nc(C(C)C)c(/C=C/[C@@H](O)C[C@@H](O)CC(=O)O)c1-c1ccc(F)cc1` [cerivastatin], the “lowest phenotypically active concentration” value in test [1] is not above 0.3 µM; in [2] it was 1 µM; in [3], 1 µM; in test [4] it was not above 0.3 µM; in test [5] it was 1 µM; in test [6], not above 0.3 µM. Besides, the phenotypically active in test [7], in test [8], in test [9], in test [10], in [11] and in test [12] was 1 (active) throughout. The phenotypically active in [13], in test [14], in test [15], in test [16], in test [17] and in test [18] was 1 (active) throughout. Moreover, the phenotypically active in [19] and in test [20] was 1 (active) in each case.
`CC(C)NCCCn1c(Sc2cc3c(cc2I)OCO3)nc2c(N)ncnc21`: the “lowest phenotypically active concentration” value in test [1], in [2], in test [3], in test [4], in test [5] and in [6] was not above 0.3 µM throughout. The phenotypically active in test [7], in test [8], in test [9], in test [10], in test [11] and in test [12] was 1 (active) throughout. Also, the phenotypically active in test [13], in test [14], in test [15], in test [16], in [17] and in [18] was 1 (active) in each case. For the same compound, the phenotypically active in test [19] and in [20] was 1 (active) each time.
With `CO[C@@H]1[C@H](N(C)C(=O)c2ccccc2)C[C@H]2O[C@]1(C)n1c3ccccc3c3c4c(c5c6ccccc6n2c5c31)C(=O)NC4`, the “lowest phenotypically active concentration” value in test [1], in [2], in test [3], in [4], in test [5] and in test [6] was not above 0.3 µM each time. For the same compound, the phenotypically active in [7], in test [8], in [9], in [10], in test [11] and in [12] was 1 (active) in each case. The phenotypically active in test [13], in test [14], in [15], in test [16], in [17] and in [18] was 1 (active) each time. In addition, the phenotypically active in [19] and in test [20] was 1 (active) each time.
With `CCN(CCO)CCCOc1ccc2c(Nc3cc(CC(=O)Nc4cccc(F)c4)n[nH]3)ncnc2c1` [barasertib-HQPA], the “lowest phenotypically active concentration” value in test [1], in test [2], in test [3], in test [4], in test [5] and in test [6] was not above 0.3 µM throughout. The phenotypically active in test [7], in test [8], in test [9], in test [10], in [11] and in [12] was 1 (active) in each case. For the same compound, the phenotypically active in test [13], in test [14], in [15], in test [16], in test [17] and in [18] was 1 (active) throughout. The phenotypically active in [19] and in test [20] was 1 (active) each time.
For the compound `CCCC1(CCC)CCC2(CCN(CCCN(CC)CC)C2)CC1` [Atiprimod dihydrochloride], the “lowest phenotypically active concentration” value is not above 0.3 µM in test [1]; 3 µM in test [2]; not above 0.3 µM in test [3]; 1 µM in [4]; not above 0.3 µM in test [5]; 1 µM in test [6]. Also, the phenotypically active in [7], in test [8], in test [9], in test [10], in test [11] and in [12] was 1 (active) in each case. Also, the phenotypically active in test [13], in test [14], in test [15], in test [16], in test [17] and in test [18] was 1 (active) in each case. For the same compound, the phenotypically active in [19] and in test [20] was 1 (active) in each case.
